{
  "source": "PubChem BioAssay AID1460",
  "about": "(National Center for Advancing Translational Sciences (NCATS), 2008)",
  "note": "Out of some 270,000 compounds screened, about 5,800 (2.1%) were called active. Another 16% or so got no clear call; they are omitted. The call rests on the fitted dose curve; in most records, active means well fitted inhibition curve with a large enough effect; inconclusive means small, poorly fitted or top-dose-only effect; inactive means flat fitted curve, though single readings scatter. The list comes from a sample in which actives are over-represented; it also holds similar structures and randomly drawn compounds. Entries that show only a call come without a potency.",
  "data": [
    {"molecular_target": "Microtubule-associated protein tau (Homo sapiens) (UniProt P10636)", "sequence (P10636 561-689 P618L limits assumed)": "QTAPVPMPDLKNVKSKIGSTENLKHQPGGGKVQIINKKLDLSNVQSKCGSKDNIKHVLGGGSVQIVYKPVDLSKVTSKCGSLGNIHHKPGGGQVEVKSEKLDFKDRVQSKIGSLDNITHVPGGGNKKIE", "experiment": "qHTS for Inhibitors of Tau Fibril Formation, Thioflavin T Binding; further: nearly all actives have a fitted effect of over 55% in size; further: potency means the concentration at half of the fitted maximal effect", "details": "recombinant tau K18 P301L (four-repeat tau fragment), heparin-induced fibrillization, ThT fluorescence; series mostly up to 57.4 µM", "summary_of_the_method": "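Tau K18 P301L fragment (15 uM unlabeled plus 0.24 uM Alexa 594-labeled) in 100 mM sodium acetate pH 7 with compound, fibrillization induced by 20 uM heparin for 6 hr at 37 C. Thioflavin T (30 uM) added, fluorescence read after 1 hr (ex 450, em 510 nm).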", "values": [
      {"compound": "COc1ccc(C(=O)Nc2onc3c2CCCC3)cc1", "Potency": "inactive"},
      {"compound": "Cc1ccc(-n2c(C)cc(/C=N\\NC(=O)CC(=O)NC(C)C)c2C)cc1", "Potency": "inactive"},
      {"compound": "CC(=O)N1CCCc2cc(S(=O)(=O)N3CCC(C(=O)NCc4ccc(C)cc4)CC3)ccc21", "Potency": "inactive"},
      {"compound": "CCCC(=O)Nc1ccc(C(=O)NCCCn2ccnc2)cc1", "Potency": "inactive"},
      {"compound": "CCOC(=O)c1c(NC(=O)CCC(=O)NCc2ccco2)sc2c1CCCC2", "Potency": "inactive"},
      {"compound": "COc1ccc(C(=O)Cc2cnn(-c3ccccc3)c2)c(O)c1", "Potency": "inactive"},
      {"compound": "COc1cc(Cl)c(C)cc1Nc1nnc(-n2nc(C)cc2C)c2ccccc12", "Potency": "inactive"},
      {"compound": "COc1ccc(-c2csc(NC(=O)CCCc3cccs3)n2)cc1", "Potency": "inactive"},
      {"compound": "O=C(NC(=S)Nc1ccc(S(=O)(=O)N2CCOCC2)cc1)c1ccccc1[N+](=O)[O-]", "Potency": "inactive"},
      {"compound": "Oc1ccc(N=Cc2c(O)ccc3ccccc23)cc1", "Potency": "12.6 µM (active)"},
      {"compound": "Cc1ccc(-c2ccc(/C=N/NC(=O)CN3CCOCC3)o2)cc1[N+](=O)[O-]", "Potency": "15.8 µM (active)"},
      {"compound": "O=C(Nc1cccc2ncccc12)C(Cl)(Cl)Cl", "Potency": "inactive"},
      {"compound": "O=C(NCC(c1ccc(Cl)cc1)N1CCOCC1)c1ccccc1F", "note": "(stereo not given)", "Potency": "inactive"},
      {"compound": "Cc1ccc(-n2c(C)cc(/C=N/Nc3ccc([N+](=O)[O-])cn3)c2C)c(C)c1", "Potency": "3.98 µM (active)"},
      {"compound": "O=[N+]([O-])c1cccc(Nc2c3ccccc3nc3ccccc23)c1", "Potency": "inactive"},
      {"compound": "O=C(CCN1C(=O)c2ccccc2C1=O)Nc1cccc(F)c1", "Potency": "inactive"},
      {"compound": "Cc1cccc(-n2c(C)cc(/C=N\\NC(=O)c3cccs3)c2C)c1", "Potency": "inactive"},
      {"compound": "Cc1ccc2c(c1)N(C(=O)CCC(=O)NCc1ccccc1F)CC(C)O2", "note": "(stereo not given)", "Potency": "inactive"},
      {"compound": "CC(CC(=O)O)C(=O)c1ccc(Cl)c([N+](=O)[O-])c1", "note": "(stereo not given)", "Potency": "inactive"},
      {"compound": "COc1ccc(-n2c(=O)c3sc4ccccc4c3n(CC(=O)Nc3cccc(C)c3)c2=O)cc1", "Potency": "inactive"},
      {"compound": "Cc1cccc(C(=O)N2c3nc(-c4ccco4)nn3C3(CCCCC3)[C@@H]3CCCC[C@@H]32)c1", "Potency": "inactive"},
      {"compound": "N#Cc1c2c(c(-c3ccccc3)[nH]c1=O)CCCC2", "Potency": "inactive"},
      {"compound": "O=C(Nc1ccc(C(=O)OCc2cc(=O)n3nc(C4CC4)sc3n2)cc1)c1ccc(F)cc1", "Potency": "inactive"},
      {"compound": "Cc1c(-c2nsc(NC(=O)c3cccc(Cl)c3)n2)nnn1-c1ccccc1C(F)(F)F", "Potency": "inactive"},
      {"compound": "COc1cc(-c2cc3n(C)c(C)c(CCC(=O)Nc4ccc(F)cc4)c(=O)n3n2)cc(OC)c1OC", "Potency": "inactive"},
      {"compound": "CCCn1ccc2c(OCC(=O)NCc3ccc(F)cc3)cccc2c1=O", "Potency": "inactive"},
      {"compound": "CC(C)CCNC(=O)CSc1nc2ccccc2nc1Cc1ccc(Cl)cc1", "Potency": "inactive"},
      {"compound": "C=CS(=O)c1sc(Cl)c(N2CCOCC2)c1[N+](=O)[O-]", "note": "(stereo not given)", "Potency": "8.91 µM (active)"},
      {"compound": "O=C(Nc1nc(-c2ccncc2)cs1)C1COc2ccccc2O1", "note": "(stereo not given)", "Potency": "28.2 µM (active)"},
      {"compound": "Cc1ccc2c(c1)c1c(c(=O)n(-c3ccccc3)c(=O)n1CC(=O)c1ccc(Cl)cc1)n2C", "Potency": "inactive"},
      {"compound": "CCN(CC)S(=O)(=O)c1cc([N+](=O)[O-])ccc1N=Nc1c(O)n(C)c2ccccc12", "Potency": "inactive"},
      {"compound": "COc1ccc(NC(C)=O)cc1NC(=O)CN1CCN(c2ccc(F)cc2)CC1", "Potency": "inactive"},
      {"compound": "COc1ccccc1C1/C(=C(/O)c2ccc(OC(C)C)cc2)C(=O)C(=O)N1c1cc(C)on1", "note": "(stereo not given)", "Potency": "inactive"},
      {"compound": "O=C(Nc1nnc(C2CC(=O)N(c3ccc(Cl)cc3)C2)s1)c1ccco1", "note": "(stereo not given)", "Potency": "inactive"},
      {"compound": "Cc1ccc(Cc2nc3ccccc3nc2SCC(=O)Nc2cccc(C(F)(F)F)c2)cc1", "Potency": "inactive"},
      {"compound": "CC(=O)N/N=C/c1cc2c(cc1[N+](=O)[O-])OCO2", "Potency": "inactive"},
      {"compound": "Cc1ccc(C(=O)N/C(=C\\c2ccco2)C(=O)N2CCSCC2)cc1C", "Potency": "inactive"},
      {"compound": "Cc1oc2ncn(CC(C)C)c(=O)c2c1C(=O)N1CCN(c2ccccc2F)CC1", "Potency": "inactive"},
      {"compound": "CCOC(=O)c1c(C)nc2c(c1C)c(=O)oc1ccccc12", "Potency": "inactive"},
      {"compound": "CCOc1ccc(C(=O)/C=C/c2cn(CC(O)CN3CCCCCC3)c3ccccc23)cc1", "note": "(stereo not given)", "Potency": "12.6 µM (active)"},
      {"compound": "O=C(/C=C/c1ccccc1)c1ccccc1O", "Potency": "inactive"},
      {"compound": "CN(C)c1ccc(/C=C/C(=O)c2ccc(C(C)(C)C)cc2)cc1[N+](=O)[O-]", "Potency": "inactive"},
      {"compound": "CCCOc1ccc(N2CC(C(=O)Nc3ccccn3)CC2=O)cc1", "note": "(stereo not given)", "Potency": "inactive"},
      {"compound": "COc1ccc(CCNC(=O)c2cc3cccc4c3n2CC(C)S4)c(OC)c1OC", "note": "(stereo not given)", "Potency": "inactive"},
      {"compound": "CCOC(=O)c1ccc(NC(=O)Cn2cc(S(=O)(=O)Cc3ccccc3F)c3ccccc32)cc1", "Potency": "inactive"},
      {"compound": "Cc1ccc(CNC(=O)CCC(=O)N2Cc3ccccc3Oc3ncccc32)cc1", "Potency": "inactive"},
      {"compound": "O=C(NNc1c2ccccc2nc2ccccc12)c1cc2ccccc2cc1O", "Potency": "2 µM (active)"},
      {"compound": "Cc1nc2ccccc2nc(=O)c1NNc1ccc([N+](=O)[O-])cc1", "Potency": "11.2 µM (active)"},
      {"compound": "COc1ccc(C(=O)Nc2ccc3c(c2)OCO3)cc1OC", "Potency": "inactive"},
      {"compound": "Cc1ccc(N2C(=O)S/C(=C/c3cn(C)c4ccccc34)C2=O)cc1", "Potency": "inactive"},
      {"compound": "CC1(OC(=O)C2CCCC2)C(=O)C=C2C=C(c3ccc(C#N)cc3)OC=C2C1=O", "note": "(stereo not given)", "Potency": "inactive"},
      {"compound": "Cc1ccc(-c2cc(C(=O)N/N=C/C=C/c3ccco3)c3ccccc3n2)cc1C", "Potency": "inactive"},
      {"compound": "CCc1ccc(NC(=O)C2CCCN2S(=O)(=O)c2ccc3nc(-c4ccccc4)[nH]c3c2)cc1", "note": "(stereo not given)", "Potency": "inactive"},
      {"compound": "Cc1cccc(Oc2c([N+](=O)[O-])c(=O)n(C)c3ccccc23)c1", "Potency": "14.1 µM (active)"},
      {"compound": "Cc1ccc(-c2nn3c(=O)cc(CN4CCN(S(=O)(=O)c5ccc(Cl)cc5)CC4)nc3s2)cc1", "Potency": "inactive"},
      {"compound": "Cc1ccc(Nc2nc(-c3ccc(O)cc3O)cs2)nc1", "Potency": "5.01 µM (active)"},
      {"compound": "Cc1ccc2[nH]c3c(=O)n(CC(=O)NC(C)C)ncc3c2c1", "Potency": "inactive"},
      {"compound": "CC/C(O)=N\\S(=O)(=O)c1ccc(N=NN(C)C)cc1", "Potency": "inactive"},
      {"compound": "O=C(COc1ccc(Cl)cc1)Nc1ccccc1OCc1cc(=O)n2ccccc2n1", "Potency": "inactive"},
      {"compound": "O=C(NC1CC(=O)N(c2ccc(F)cc2)C1)c1ccc(S(=O)(=O)N2CCCC2)cc1", "note": "(stereo not given)", "Potency": "inactive"},
      {"compound": "CCCCNC(=O)Nc1c(C)cc(SC#N)cc1C", "Potency": "22.4 µM (active)"},
      {"compound": "COc1ccc(Cl)cc1C(=O)Nc1ccc(N(C)C(C)=O)cc1", "Potency": "inactive"},
      {"compound": "COc1cc(C=O)c(Br)cc1OCC(=O)NCc1ccccc1", "Potency": "inactive"},
      {"compound": "Cc1ccc(N(C)C(=O)C2CCN(S(=O)(=O)c3ccc4c(c3)CCCN4C(=O)C3CCC3)CC2)cc1", "Potency": "inactive"},
      {"compound": "O=C(CSc1nnc(-c2ccncc2)n1-c1ccccc1)Nc1ccc(Cl)c(Cl)c1", "Potency": "inactive"}
    ]}
  ]
}
